TEAD-YAP inh = TEAD-YAP interaction inhibition | actives 1.4% (n = 640,000) | HEK-TIYL cells, TEAD-Gal4/YAP UAS-luciferase luminescence | inhibition, % at 9.12 µM; in the data active = inhibition above about 32%;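 note: 0% = median of test compound wells and 100% = reference inhibitor wells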
FBW7 activator = human FBW7 E3 ligase activation, primary screen | normalized activity (activation), % at 26.1 µM | actives 0.13% (n = 650,000) | Q969H0 | AID 1259310 | AlphaScreen FBW7–phospho-cyclin E peptide binding, activator screen; in the data active = normalized activity above about 1.9%;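 note: purified mutant Fbw7 with reduced substrate affinity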
GPR151 activ = activates the human receptor GPR151. Q8TDV0. PathHunter beta-arrestin GPR151 cells, luminescence. activation, % at 11.2 µM. actives 1% (n = 650,000); in the data active = activation above about 4.9%;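 note: 0% = median of compound wells and 100% = cells with positive control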
Target sequence (Q8TDV0 whole entry, looked up): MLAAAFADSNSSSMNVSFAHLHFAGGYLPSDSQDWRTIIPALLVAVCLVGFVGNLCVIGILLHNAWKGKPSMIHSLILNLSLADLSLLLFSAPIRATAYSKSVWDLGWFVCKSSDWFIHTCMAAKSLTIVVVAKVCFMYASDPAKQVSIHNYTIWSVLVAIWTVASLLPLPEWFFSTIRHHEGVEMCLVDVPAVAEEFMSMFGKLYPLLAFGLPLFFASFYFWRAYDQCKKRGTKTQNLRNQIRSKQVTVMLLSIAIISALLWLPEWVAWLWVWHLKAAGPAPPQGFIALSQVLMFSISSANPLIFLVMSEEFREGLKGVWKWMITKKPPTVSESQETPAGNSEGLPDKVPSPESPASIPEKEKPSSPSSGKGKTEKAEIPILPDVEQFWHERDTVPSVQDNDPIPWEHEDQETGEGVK
MITF primary = inhibitors of human MITF; inhibition, % at 2.6 µM; O75030; AlphaScreen MITF homodimerization, bead proximity signal; actives 0.91% (n = 650,000); AID 1259374; in the data active = inhibition above about 50%;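 note: 0% = vehicle wells with protein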
* = called active by the depositor; . = not tested or not shown. A selection: hits, their analogues and other compounds. The true share with any hit is near 3.5%.

SMILES	TEAD-YAP inh	FBW7 activator	GPR151 activ	MITF primary
C[C@H]1O[C@@H](O[C@H]2[C@@H](O)C[C@H](O[C@H]3[C@@H](O)C[C@H](O[C@H]4CC[C@@]5(C)[C@H](CC[C@@H]6[C@@H]5C[C@@H](O)[C@]5(C)[C@@H](C7=CC(=O)OC7)CC[C@]65O)C4)O[C@@H]3C)O[C@@H]2C)C[C@H](O)[C@@H]1O	.	0	0	8
CCOc1cc(C(=O)N/N=C/c2ccc(O)cc2O)cc(OCC)c1OCC	72*	-1	2	10
O=C(c1cc(-c2cccc(O)c2)on1)N1CCOCC1	65*	0	-5	15
Cc1ccc(-c2nn(-c3ccccc3)cc2C2CC(c3ccc(F)cc3)=NN2c2ccccc2)o1 (configuration not stated)	-13	0	2	3
CCOc1cc(/C=C2/SC(=S)N(CCCC(=O)O)C2=O)ccc1O	73*	0	-2	23
Cc1ccc2nc(SCC(=O)N3CC(=O)Nc4ccccc43)c(C#N)cc2c1	49*	0	0	17
Cc1cc(NCCO)n2c(nc3ccccc32)c1C#N	-4	0	0	-6
O=c1c2cn[nH]c2nc(SCc2cccc([N+](=O)[O-])c2)n1-c1ccc(Cl)cc1	-4	1	-1	9
CCN1C(=O)N[C@H](c2ccc(Br)cc2)C(C(=O)OC)=C1C	.	0	0	19
O=C(NN1C(=O)CSC1=S)C(=O)NN1C(=O)CSC1=S	-7	0	1	64*
O=C(N(c1cccc(Cl)c1)C1C=CS(=O)(=O)C1)C12CC3CC(CC(C3)C1)C2 (configuration not stated)	1	0	-2	14
CCCNC(=O)Cc1csc(SCc2ccc(Br)cc2)n1	5	0	0	-2
N#Cc1cc([N+](=O)[O-])ccc1Sc1nnnn1-c1ccccc1	46*	0	1	6
CCOc1ccc(/C=C/C(=O)Nc2ccccc2F)cc1	91*	0	-9	-2
CCOC(=O)N1CCN(Cc2ccc(OC)c(Br)c2)CC1	-5	0	-1	2
CC(C)(C)CN1CCc2nnc(CNC(=O)c3cccc(F)c3)n2CC1	9	0	1	5
COc1cc(C(=O)/C=C/Nc2ccc(I)cc2)cc(OC)c1OC	36*	0	2	-1
CN1CCN(C(=O)c2ccc(-c3nc(C(=O)Nc4ccc(Oc5ccccc5)cc4)cs3)cc2)CC1	44*	1	3	14
CS(=O)(=O)c1ccc(C(=O)OCc2cccc(C(F)(F)F)c2)cc1[N+](=O)[O-]	52*	0	3	10
COc1ccc(CN2CCCC(O)C2)cc1Br (configuration not stated)	0	1	1	18
O=C(O)CCSCc1cc2ccccc2o1	-4	0	1	-10
CNC(=O)c1cncnc1Nc1cc(NC(=O)Cc2ccc(OC)cc2)ncc1C(F)(F)F	54*	0	1	7
Cc1ccccc1-c1nnc(SCC(=O)N2CCOCC2)o1	-53	0	0	13
OCC1CCCN1c1nc(NCc2nc3ccccc3[nH]2)c2ncn(-c3ccsc3)c2n1 (configuration not stated)	72*	0	0	25
O=C(N/N=C\c1cccc(O)c1)c1ccccn1	74*	0	-7	-6
SMILES	TEAD-YAP inh	FBW7 activator	GPR151 activ	MITF primary
Nc1ccc(-c2nc3cc(N)ccc3s2)cc1	47*	2	-5	5
Cn1c(Nc2nc(NC3CC3)c3ncn(-c4ccccc4)c3n2)nc2ccccc21	47*	0	0	13
COc1ccc(CN2C(=O)C3C(C(=O)Nc4cccc(C)c4)C4C=CC3(O4)C2C(=O)NC2CCCCC2C)cc1 (configuration not stated)	1	0	-2	-5
O=C(Nc1cccc(O)c1)c1ccc(N2C(=O)c3cccc([N+](=O)[O-])c3C2=O)cc1	34*	0	-3	15
O=C(O)c1ccc(N/N=C/c2c[nH]c3ccccc23)cc1	85*	0	-6	-2
COc1ccc(C2=CC(c3cc(OC)c(OC)c(OC)c3)n3ncnc3N2)cc1OC (configuration not stated)	54*	0	-2	2
CC1CCN(C(=O)CSc2nnc3c4cc(F)ccc4n(C)c3n2)CC1	-2	0	0	2
COc1ccccc1-c1ccc(N2CCN(C(=O)COc3ccccc3)CC2)nn1	5	7.6*	-1	-11
COc1cc([N+](=O)[O-])cc(/C=N/NC(=O)c2ccc(F)cc2)c1O	54*	-1	0	63*
CCOc1ccc(S(=O)(=O)N(C(=O)c2ccncc2)c2ccc3oc(C)c(C(=O)OC)c3c2)cc1	64*	0	3	-8
CCOC(=O)c1ccc(-n2c(C)c3c(OC)cccc(=O)c3c2C)cc1	6	0	0	8
CC(=O)C(C(C)=O)C1=C(Cl)C(=O)C(=O)c2ccccc21	84*	-1	0	0
CCc1ccc(C2=CC(c3ccc(OC)c(OC)c3OC)n3ncnc3N2)cc1 (configuration not stated)	47*	0	0	5
CC(C)C(NC(=O)C12CC3CC(CC(C3)C1)C2)C(=O)Nc1ccccc1 (configuration not stated)	10	0	1	12
CCCCCCOc1ccccc1/C=C1/N=C(c2ccc(Cl)cc2)OC1=O	3	0	0	8
CCOCCCNc1ncnc2c1cnn2C	1	1.9*	0	-14
CC(=O)c1ccc(N=Nc2ccc(O)c(C=O)c2)cc1	90*	0	-4	-16
O=C(COc1ccc(Cl)cc1[N+](=O)[O-])Nc1ccccc1	34*	0	-1	-6
C=CCC(O)(CC=C)C(C)NC(=O)Cn1cc(NC(=O)CCOc2ccccc2)cn1 (configuration not stated)	4	0	0	0
COc1ccc(-c2cc(C(F)(F)F)n3nc(C(=O)Nc4ccc(OC)c(Cl)c4)cc3n2)cc1	-7	0	0	6
COc1ccc(C2Oc3c(OC)cccc3C3CC(c4cccc(OC)c4)=NN32)cc1 (configuration not stated)	44*	0	-1	0
Oc1ccc(Nc2nc(-c3ccc(Cl)cc3)cs2)cc1	.	.	0	-2
COc1cc(CNCCO)cc(Br)c1OCc1ccccc1	0	1	-1	16
O=C1NC(=Nc2ccccc2Cl)S/C1=C/c1ccc2c(c1)OCO2	9	0	-3	4
COc1ccc(/C=C/C(=O)Nc2scc(-c3ccc(Br)cc3)c2C(=O)O)cc1	62*	0	-1	-4
SMILES	TEAD-YAP inh	FBW7 activator	GPR151 activ	MITF primary
Cc1cc(C)c(OCC(=O)N/N=C/c2ccccc2)c(C)c1	0	0	-2	6
COC(=O)CCCN1C(=O)c2cccc3c(N4CCOCC4)ccc(c23)C1=O	53*	0	0	-4
COc1ccccc1C(=O)Nc1cc([N+](=O)[O-])ccc1N1CCN(C)CC1	3	0	0	-1
CCc1ccc(OCC(=O)NNC(=O)[C@@H](NC(N)=O)C(C)C)cc1	7	0	-2	-14
CCOc1cc(C(Nc2cccnc2)c2ccc3cccnc3c2O)ccc1O (configuration not stated)	-2	0	2	5
CC(C)(C)OC(=O)NC(CCNC=C1C(=O)OC(C)(C)OC1=O)C(=O)O (configuration not stated)	9	0	-1	71*
COC(=O)c1c(NC(=O)C(F)(F)F)sc(Cc2ccccc2)c1C	5	0	1	-7
